mcGAS inh: mouse cGAS inhibition by luminescence; Q8C6L5; recombinant cGAS, Kinase-Glo ATP depletion luminescence; inhibition, % at 12.5 µM; 160,000 compounds, 0.15% hits; AID 1259399;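 note: 0% = negative control wells and 100% = reference inhibitor with no enzyme activity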
Target sequence (Q8C6L5 whole entry, looked up): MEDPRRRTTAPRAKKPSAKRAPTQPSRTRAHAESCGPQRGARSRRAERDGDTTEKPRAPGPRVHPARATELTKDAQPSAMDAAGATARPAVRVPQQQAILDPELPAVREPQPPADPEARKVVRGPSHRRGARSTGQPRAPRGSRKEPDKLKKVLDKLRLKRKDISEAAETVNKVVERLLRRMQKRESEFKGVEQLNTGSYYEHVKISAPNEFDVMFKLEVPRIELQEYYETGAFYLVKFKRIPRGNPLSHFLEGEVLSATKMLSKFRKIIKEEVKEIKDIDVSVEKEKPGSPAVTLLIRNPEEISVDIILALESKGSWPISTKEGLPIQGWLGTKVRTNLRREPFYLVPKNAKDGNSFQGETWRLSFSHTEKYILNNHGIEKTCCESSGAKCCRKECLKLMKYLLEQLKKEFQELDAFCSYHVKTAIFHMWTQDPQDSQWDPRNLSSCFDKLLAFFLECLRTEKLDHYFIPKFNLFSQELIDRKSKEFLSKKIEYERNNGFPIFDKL
hcGAS lum: human cGAS inhibition. recombinant h-cGAS, ATP depletion, Kinase-Glo luminescence. 290,000 compounds, 0.081% hits. AID 1259398. inhibition, % at 12.5 µM. Q8N884;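 note: 0% = vehicle reaction and 100% = reaction without DNA for no activity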
NPYLR7 agonist: activates Aedes aegypti NPYLR7 receptor; HEK293T NPYLR7/Galpha15, GCaMP6s calcium fluorescence; activation, % at 10 µM; 270,000 compounds, 0.15% hits; AID 1259423; in the data active = activation above about 40%;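 note: 0% = vehicle and 100% = reference agonist at the receptor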
Starred values were filed as active, the others as inactive; . = no result given. The list is not random: actives were taken first. Their share in the collection is about 0.28%. Cut-off read from the data, not from the text of the source, unless noted: active = inhibition above about 40%; inactive = the rest.

SMILES	mcGAS inh	hcGAS lum	NPYLR7 agonist
O=C(/C=C/c1ccc(Cl)cc1Cl)n1cccn1	44*	4	-10
COc1cccc(CNC(=O)CSc2nc3c(-c4ccccc4)c[nH]c3c(=O)n2C)c1	-6	-3	-4
COc1ccc2cc(C3CN(Cc4cscn4)CCO3)ccc2c1 (stereo unspecified)	-13	-5	2
COc1ccccc1OCCn1c(SCC(=O)c2ccc(Br)cc2)nc2ccccc21	5	5	-3
CC(C)(C)c1nn2cnnc2n(/N=C\c2ccc(OCc3ccc(Cl)cc3)cc2)c1=O	.	-8	3
O=C1c2cccc3c(Nc4ccccc4)ccc(c23)C(=O)N1c1ccccc1	-5	-5	53*
CCCCCc1ccc(-c2nc(-c3ccncc3)no2)cc1	3	3	-7
Cn1c(/C(C#N)=C/c2ccc(N3CCOCC3)o2)nc2ccccc21	.	-18	126*
O[C@@H]1CN(Cc2ccncc2Cl)CC[C@H]1c1ccc2c(c1)OCO2	.	-4	49*
CCN1CCN(C(=O)c2ccc(Cn3ccsc3=NC(=O)c3ccc(OC)c(OC)c3)o2)CC1	.	-16	45*
CCN1C(=O)/C(=C/C=C2/Sc3ccccc3N2CC)SC1=Nc1ccccc1C	-2	-3	-4
COc1cccc(CSc2nnc(NC(=O)c3ccc(C(F)(F)F)cc3)s2)c1	-3	-5	1
C=C1C(=O)O[C@@H]2C[C@@]3(C)CCC[C@H](C)C3=C[C@H]12	93*	-4	-6
CN(Cc1ccccc1)c1cc(C(C)(C)C)nc(SCc2cccc(C(=O)N3CCCC3)c2)n1	-7	-14	2
O=C1SC(Nc2ccc(I)cc2)C(=O)N1c1ccccc1 (stereo unspecified)	-2	-3	63*
O=C(CNC(=O)c1ccc(F)c(F)c1)Nc1ccnc2ccnn12	.	-5	10
CCOc1ccc(-c2cc(-c3nc(-c4ccc(OC)cc4)no3)[nH]n2)cc1	-8	-8	3
COc1ccc(CCN2COc3ccc4c(c3C2)O/C(=C\c2ccncc2)C4=O)cc1OC	11	-2	55*
CN1C(=S)N(c2ccc3c(c2)CCC3)C(=O)/C1=C/c1ccc(N(C)C)cc1	-10	-13	4
Cc1ccc(Nc2nc3c([nH]2)c(=O)n(C)c(=O)n3C)cc1	-11	-5	6
Cc1ccccc1-c1cc(C2CCN(Cc3cnn(C)c3C3CC3)C2)ccn1 (stereo unspecified)	.	-9	1
C=CCN1C(=O)C(=Cc2ccncc2)SC1=S	.	-5	-3
COCCc1noc(CN2C[C@H]3CC[C@@H]2CN(Cc2cscn2)C3)n1	-7	-16	.

Assay outcomes as filed in PubChem.
